# Unmarked numbers belong to inactive results. Active and inactive are the calls of the source. No stated cut-off is given here; in the data, active means fold change permeability below about 0.7 or above about 1.3; inactive means in between.
# Assay: compounds altering in vitro BBB leakiness – cell-based, FITC-avidin fluorescence, HTS, primary screen (AID 1963498); further: test concentration not given here
# Settings: brain endothelial barrier, actives lie on both sides
row,Compound,fold change permeability
1,COC(=O)C1=CO[C@@H](O)[C@@H]2C(CO)=CC[C@H]12,1.1 (active)
2,C[C@@H](c1nc(-c2ccc(C#N)cc2)cs1)[C@](O)(Cn1cncn1)c1cc(F)ccc1F,1.2
3,CN(C)c1nc(N)c(C(=O)N=C(N)N)nc1Cl,1
4,CC#CCOC(=O)c1c(C)nc2sc3c(c2c1N)CCC(O)C3 (stereo unspecified),1.9 (active)
5,CC[C@H]1OC(=O)[C@H](C)C(=O)[C@H](C)[C@@H](O[C@@H]2O[C@H](C)C[C@H](N(C)C)[C@H]2O)[C@](C)(OC)C[C@@H](C)C(=O)[C@H](C)[C@H]2N(CCCCn3cnc(-c4cccnc4)c3)C(=O)O[C@]12C,0.7 (active)
6,O=C(O)c1cccc(-c2ccc(-c3cn(C(=O)N4CCCCC4Cc4ccccc4)nn3)cc2)c1 (stereo unspecified),1

# Reference: PubChem BioAssay
